Source: PubChem BioAssay (NCATS)
Inconclusive results are not listed. Activity calls are given as the source filed them. Unless noted, the call rests on the fitted dose curve; in most records, active means well fitted curve in the direction sought with a large enough effect; inconclusive means small, poorly fitted or top-dose-only effect, or another doubt; inactive means no such curve, though single readings can be large; an effect the other way counts as inactive or inconclusive.

What was measured:
[1] = test system: MKL-2; test: qHTS assay to identify novel small-molecules to repurpose for Merkel cell carcinoma treatment (AID 1296009); settings: MCC and control cell lines, CellTiter-Glo viability, 72 h; series mostly up to 46 µM; further: nearly all actives have a fitted effect of over 60% in size; further: potency means the concentration at half of the fitted maximal effect
Procedure, shortened: (§1)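 Cells were treated for 72 hr at 37 degree celsius with compounds in 8- or 11-point dose response. Viability was read by CellTiter-Glo luminescence, normalized to no-cell (cytotoxicity) and DMSO controls.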

[2] = test system: UISO; test: as above; settings: MCC and control cell lines, CellTiter-Glo viability, 72 h; series mostly up to 46 µM
Procedure, shortened: as §1

[3] = test system: C33A; test: Primary qHTS to identify gynecologic anti-cancer compounds using libraries of approved drugs and bioactive compounds (AID 1345084); settings: Gynecologic cancer cell panel viability, ATPlite luminescence, 48 h; series mostly up to 57.5 µM; further: nearly all actives have a fitted effect of over 55% in size; further: potency means the concentration at half of the fitted maximal effect
Procedure, shortened: (§2)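 ATP-based viability (ATPlite), 1,000 cells/well, 16 h pre-incubation, 48 h compound at 37 C, 5% CO2, 15 min RT before read.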

[4] = test system: Es-2; test: as above; settings: Gynecologic cancer cell panel viability, ATPlite luminescence, 48 h; series mostly up to 57.5 µM
Procedure, shortened: as §2

[5] = test system: HeLa; test: as above; settings: Gynecologic cancer cell panel viability, ATPlite luminescence, 48 h; series mostly up to 57.5 µM
Procedure, shortened: as §2

[6] = test system: Hek293T; test: as above; settings: Gynecologic cancer cell panel viability, ATPlite luminescence, 48 h, control line for the selectivity index; series mostly up to 57.5 µM
Procedure, shortened: as §2

[7] = test system: OV90; test: as above; settings: Gynecologic cancer cell panel viability, ATPlite luminescence, 48 h; series mostly up to 57.5 µM
Procedure, shortened: as §2

[8] = test system: PA-1; test: as above; settings: Gynecologic cancer cell panel viability, ATPlite luminescence, 48 h; series mostly up to 57.5 µM
Procedure, shortened: as §2

[9] = test system: SKOV3; test: as above; settings: Gynecologic cancer cell panel viability, ATPlite luminescence, 48 h; series mostly up to 57.5 µM
Procedure, shortened: as §2

[10] = test system: Tov112D; test: as above; settings: Gynecologic cancer cell panel viability, ATPlite luminescence, 48 h; series mostly up to 57.5 µM
Procedure, shortened: as §2

[11] = qHTS assay to identify inhibitors of the type 1 interferon - major histocompatibility complex class I in skeletal muscle: Counter screen cell viability and HiBit confirmation (AID 1347412); settings: iHSKM muscle cells + IFN-b, HiBiT or CellTiter-Glo, 24 h; further: potency means the concentration at half of the fitted maximal effect; nearly all actives have a fitted effect of over 60% in size
Procedure, shortened: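 CRISPR HLA-B*08:01-HiBit immortalized human myoblasts (C25cl48) stimulated with 4 ng/ml IFN-beta and compounds (12-point 1:3, top 46 uM final) for 24 h at 37 C. Duplicate plates read by HiBit lytic luminescence or CellTiter Glo ATP.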

[12] = test system: WaGa; test: qHTS assay to identify novel small-molecules to repurpose for Merkel cell carcinoma treatment (AID 1296009); settings: MCC and control cell lines, CellTiter-Glo viability, 72 h; series mostly up to 46 µM; further: nearly all actives have a fitted effect of over 60% in size; further: potency means the concentration at half of the fitted maximal effect
Procedure, shortened: as §1

[13] = test system: CASKI; test: Primary qHTS to identify gynecologic anti-cancer compounds using libraries of approved drugs and bioactive compounds (AID 1345084); settings: Gynecologic cancer cell panel viability, ATPlite luminescence, 48 h; series mostly up to 57.5 µM; further: nearly all actives have a fitted effect of over 55% in size; further: potency means the concentration at half of the fitted maximal effect
Procedure, shortened: as §2

[14] = test system: JEG-3; test: as above; settings: Gynecologic cancer cell panel viability, ATPlite luminescence, 48 h; series mostly up to 57.5 µM
Procedure, shortened: as §2

[15] = test system: Tov-21-G; test: as above; settings: Gynecologic cancer cell panel viability, ATPlite luminescence, 48 h; series mostly up to 57.5 µM
Procedure, shortened: as §2

[16] = Drug repurposing screens with cells derived from glioblastoma tumor samples (AID 1345199); settings: GBM patient neurospheres viability, ATP luminescence, 48 h; further: nearly all actives have a fitted effect of over 40% in size; further: potency means the concentration at half of the fitted maximal effect; on activity, negative = cell killing: on the % scale 0 is the no-effect control and ±100 the full control effect
Procedure, shortened: (§3)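 Four patient lines of CD133+ GBM neurospheres were screened at several concentrations; hits were retested in those lines plus three slower-growing GBM lines, using 48-hour treatment and ATP-based viability.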

[17] = test system: astro; test: as above; settings: viability, ATP luminescence, 48 h; series mostly up to 45.9 µM
Procedure, shortened: as §3

[18] = test system: NIH3T3; test: qHTS assay to identify novel small-molecules to repurpose for Merkel cell carcinoma treatment (AID 1296009); settings: MCC and control cell lines, CellTiter-Glo viability, 72 h; at 44.8 µM (top of the series) unless noted; further: nearly all actives have a fitted effect of over 60% in size; further: potency means the concentration at half of the fitted maximal effect
Procedure, shortened: as §1

[19] = test system: CAOV3; test: Primary qHTS to identify gynecologic anti-cancer compounds using libraries of approved drugs and bioactive compounds (AID 1345084); settings: Gynecologic cancer cell panel viability, ATPlite luminescence, 48 h; series mostly up to 57.5 µM; further: nearly all actives have a fitted effect of over 55% in size; further: potency means the concentration at half of the fitted maximal effect
Procedure, shortened: as §2

[20] = molecular target: Nuclear receptor subfamily 1 group I member 2 (Rattus norvegicus) (UniProt Q9R1A7); test: qHTS assay for small molecule activators of the rat pregnane X receptor (rPXR) signaling pathway (AID 651751; call rule not given here; further: 0% is about no effect); settings: rPXR reporter cells, luciferase (One-Glo), 24 h
[21] = at 45.9 µM (top of the series), tumour line B
[22] = at 45.9 µM (top of the series), tumour line D
[23] = at 46.1 µM (top of the series), tumour line C
[24] = at 46 µM (top of the series), tumour line A
[25] = at 91.6 µM (top of the series), tumour line B

Nuclear receptor subfamily 1 group I member 2 (Rattus norvegicus), sequence (Q9R1A7 whole entry, looked up): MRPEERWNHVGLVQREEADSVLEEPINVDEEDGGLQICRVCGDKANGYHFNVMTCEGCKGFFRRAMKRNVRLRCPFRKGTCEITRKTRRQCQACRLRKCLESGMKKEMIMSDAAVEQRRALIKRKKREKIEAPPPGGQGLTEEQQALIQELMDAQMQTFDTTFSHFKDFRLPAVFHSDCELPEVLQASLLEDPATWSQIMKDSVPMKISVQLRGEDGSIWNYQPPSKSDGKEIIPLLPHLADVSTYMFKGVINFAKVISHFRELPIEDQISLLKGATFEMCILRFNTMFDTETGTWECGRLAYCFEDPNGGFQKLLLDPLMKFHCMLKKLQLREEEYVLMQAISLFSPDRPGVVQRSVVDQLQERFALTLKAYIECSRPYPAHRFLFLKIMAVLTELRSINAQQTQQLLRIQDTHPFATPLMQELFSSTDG

CN(C)c1ccc(C(=C2C=CC(=[N+](C)C)C=C2)c2ccccc2)cc1
active: Potency [1] 0.0133 µM | Potency [2] 0.0668 µM | Potency [3] 2 µM | Potency [4] 1.78 µM | Potency [5] 2.51 µM | Potency [6] 2.51 µM | Potency [7] 11.2 µM | Potency [8] 1.26 µM | Potency [9] 1.12 µM | Potency [10] 2 µM | Potency ([11]; HiBiT) 1.98 µM | Potency ([11]; Viability) 3.94 µM

COc1cc2c3cc1Oc1cc(ccc1O)C[C@@H]1c4c(cc(OC)c(O)c4Oc4ccc(cc4)C[C@@H]3N(C)CC2)CC[N+]1(C)C
inactive: Potency [1] | Potency [2] | Potency [12] | Potency [3] | Potency [13] | Potency [4] | Potency [5] | Potency [6] | Potency [14] | Potency [7] | Potency [8] | Potency [9] | Potency [15] | Potency [10] | activity, negative = cell killing [16, 21] 1% | activity, negative = cell killing [16, 22] -8.25% | activity, negative = cell killing [16, 23] 7.69% | Potency [17]

COc1cc(/C=C/C(=O)N2CCN(CC(=O)N3CCCC3)CC2)cc(OC)c1OC
inactive: outcome [18] | Potency [3] | Potency [19] | Potency [13] | Potency [4] | Potency [5] | Potency [6] | Potency [14] | Potency [7] | Potency [8] | Potency [15] | Potency [10] | activity, negative = cell killing [16, 21] -11% | activity, negative = cell killing [16, 22] -1.45% | activity, negative = cell killing [16, 24] -40.7% | activity, negative = cell killing [16, 23] -18.6% | Potency [17]

O=C(Nc1ccc(C(=O)O)c(O)c1)c1ccccc1
inactive: Potency [1] | Potency [2] | Potency [12] | Potency [3] | Potency [13] | Potency [4] | Potency [5] | Potency [6] | Potency [14] | Potency [7] | Potency [8] | Potency [9] | Potency [15] | Potency [10] | activity, negative = cell killing [16, 21] -14.9% | activity, negative = cell killing [16, 22] -3.46% | activity, negative = cell killing [16, 23] -18.9% | Potency [17]

CCCCC1C(=O)N(c2ccccc2)N(c2ccc(O)cc2)C1=O (configuration not stated)
active: Potency [1] 0.596 µM | Potency [2] 6.68 µM | Potency [12] 2.99 µM | Potency [10] 22.4 µM | Potency ([16]; tumour line A) 7.94 µM
inactive: Potency [13] | Potency [5] | Potency [14] | activity, negative = cell killing ([16]; at 20 µM (top of the series), tumour line C) -14.9%

O=C1CN(/N=C/c2ccc([N+](=O)[O-])o2)C(=O)N1
inactive: outcome [18] | Potency [3] | Potency [19] | Potency [13] | Potency [4] | Potency [5] | Potency [8] | Potency [15] | Potency [10] | activity, negative = cell killing [16, 21] -5.05% | activity, negative = cell killing [16, 22] -3.4% | activity, negative = cell killing [16, 24] -24.2% | activity, negative = cell killing [16, 23] -8.71% | max response [20] -1.4%
active: Potency [12] 23.7 µM | Potency [9] 22.4 µM

CC1(C)S[C@@H]2[C@H](NC(=O)[C@H](N)c3ccccc3)C(=O)N2[C@H]1C(=O)O
inactive: Potency [1] | Potency [2] | Potency [12] | Potency [3] | Potency [13] | Potency [4] | Potency [5] | Potency [6] | Potency [14] | Potency [7] | Potency [8] | Potency [9] | Potency [15] | Potency [10] | activity, negative = cell killing [16, 21] -7.71% | activity, negative = cell killing [16, 22] 10.7% | activity, negative = cell killing [16, 23] 12.5% | Potency [17] | max response [20] -3.75%

Clc1ccccc1-c1nc(-c2ccncc2)no1
active: Potency [5] 28.2 µM | Potency [9] 22.4 µM
inactive: Potency [1] | Potency [2] | Potency [12] | Potency [3]

Nc1nc2ccc([N+](=O)[O-])cc2s1
active: Potency ([16]; tumour line A) 39.8 µM
inactive: Potency [1] | Potency [3] | Potency [13] | Potency [4] | Potency [14] | Potency [7] | Potency [8] | Potency [15] | Potency [10] | activity, negative = cell killing [16, 25] -13.3% | activity, negative = cell killing ([16]; at 99.2 µM (top of the series), tumour line C) -20.5% | max response [20] -3.29%

CCNc1nc2c(ncn2[C@H]2C[C@H](O)[C@@H](CO)O2)c(=O)[nH]1
inactive: outcome [18] | Potency [3] | Potency [19] | Potency [13] | Potency [4] | Potency [5] | Potency [6] | Potency [14] | Potency [7] | Potency [8] | Potency [9] | Potency [15] | Potency [10]

CN(C)c1ccc(N=NS(=O)(=O)O)cc1
inactive: Potency [3] | Potency [13] | Potency [4] | Potency [5] | Potency [6] | Potency [15] | activity, negative = cell killing [16, 25] -16.9%
active: Potency [1] 6.44 µM | Potency [12] 40.7 µM

COc1ccnc2c1CCCCC2S(=O)c1nc2ccccc2[nH]1 (configuration not stated)
inactive: Potency [1] | Potency [2] | Potency [12] | Potency [3] | Potency [13] | Potency [4] | Potency [5] | Potency [6] | Potency [14] | Potency [7] | Potency [8] | Potency [9] | Potency [15] | Potency [10]

COC(=O)c1nc(Cl)c(Cl)nc1N
active: Potency [1] 0.299 µM | Potency [2] 6.68 µM | Potency [12] 1.5 µM | Potency [3] 8.91 µM | Potency [5] 7.08 µM | Potency [6] 14.1 µM | Potency [8] 14.1 µM | Potency [15] 12.6 µM | Potency [10] 3.16 µM | Potency ([11]; HiBiT) 2.22 µM | Potency ([11]; Viability) 11.1 µM

CC1(C)S[C@@H]2[C@H](NC(=O)[C@H](NC(=O)N3CCN(S(C)(=O)=O)C3=O)c3ccccc3)C(=O)N2[C@H]1C(=O)O
inactive: outcome [18] | Potency [3] | Potency [19] | Potency [13] | Potency [4] | Potency [5] | Potency [6] | Potency [14] | Potency [7] | Potency [8] | Potency [15] | Potency [10] | activity, negative = cell killing [16, 21] -6.53% | activity, negative = cell killing [16, 22] -7.16% | activity, negative = cell killing [16, 24] -8.92% | activity, negative = cell killing [16, 23] -22.9% | Potency [17]
